HP1b binding inh: inhibitors of HP1-beta chromodomain binding to methylated histone tails; AlphaScreen HP1-beta / biotin-H3K9me3 peptide binding; actives 0.56% (n = 390,000); P83916; Potency, µM (top dose mostly 114 µM), for inactives: at the top dose activity change, negative = inhibition, actives largely listed as inhibitors; also: potency is read from the fitted curve at half-maximal effect; nearly all actives have a fitted effect of over 70% in size
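AlphaScreen: HP1-beta (50 nM) preformed 30 min with biotin-H3(1-18)K9me3 peptide (50 nM) in PBS pH 7.4, 0.01% Tween-20. Compound added for 30 min at RT, then streptavidin donor/nickel chelate acceptor beads (10 ug/mL) for 30 min.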
PLK1 PBD block: inhibitors of human PLK1 polo-box domain binding; actives 2.8% (n = 360,000); P53350; Potency, µM, without a hit: max response, negative = inhibition, most hits filed as inhibitors; Plk1 PBD binding of FITC phosphopeptide, fluorescence polarization; also: potency is read from the fitted curve at half-maximal effect; series mostly up to about 57 µM; % is scaled to controls: 0 for no effect and ±100 for the full control effect; nearly all actives have a fitted effect of over 65% in size
PI5P4Ka inh: blocks human PI5P4K alpha kinase activity; actives 1.2% (n = 330,000); P48426; PI5P4Kalpha enzyme, ADP-Glo luminescence, 60 min; stronger effect = lower value; max response, %; active = max response of -50% or lower; inconclusive = between -30% and -50%; inactive = -30% or higher; also: value at the top dose of about 77 µM; % is scaled to controls: 0 for no effect and ±100 for the full control effect
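Controls without substrate or without enzyme flank wells where PI5P4Kalpha converts substrate using 5 microM ATP (final). Incubation lasts 60 minutes at room temperature; ADP formed is read by ADP-Glo luminescence.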
JMJD2A Tudor: JMJD2A Tudor domain (human) inhibition; O75164; AlphaScreen JMJD2A-Tudor / H3K4me3 peptide binding; Potency, µM (series often up to 114 µM), for the others: at the top dose activity change, negative = inhibition, hits mostly inhibitors; actives 4.4% (n = 390,000); AID 504339; also: potency is read from the fitted curve at half-maximal effect; % is scaled to controls: 0 for no effect and ±100 for the full control effect; nearly all actives have a fitted effect of over 50% in size
Target sequence (O75164 whole entry, looked up, the tested form may be a part): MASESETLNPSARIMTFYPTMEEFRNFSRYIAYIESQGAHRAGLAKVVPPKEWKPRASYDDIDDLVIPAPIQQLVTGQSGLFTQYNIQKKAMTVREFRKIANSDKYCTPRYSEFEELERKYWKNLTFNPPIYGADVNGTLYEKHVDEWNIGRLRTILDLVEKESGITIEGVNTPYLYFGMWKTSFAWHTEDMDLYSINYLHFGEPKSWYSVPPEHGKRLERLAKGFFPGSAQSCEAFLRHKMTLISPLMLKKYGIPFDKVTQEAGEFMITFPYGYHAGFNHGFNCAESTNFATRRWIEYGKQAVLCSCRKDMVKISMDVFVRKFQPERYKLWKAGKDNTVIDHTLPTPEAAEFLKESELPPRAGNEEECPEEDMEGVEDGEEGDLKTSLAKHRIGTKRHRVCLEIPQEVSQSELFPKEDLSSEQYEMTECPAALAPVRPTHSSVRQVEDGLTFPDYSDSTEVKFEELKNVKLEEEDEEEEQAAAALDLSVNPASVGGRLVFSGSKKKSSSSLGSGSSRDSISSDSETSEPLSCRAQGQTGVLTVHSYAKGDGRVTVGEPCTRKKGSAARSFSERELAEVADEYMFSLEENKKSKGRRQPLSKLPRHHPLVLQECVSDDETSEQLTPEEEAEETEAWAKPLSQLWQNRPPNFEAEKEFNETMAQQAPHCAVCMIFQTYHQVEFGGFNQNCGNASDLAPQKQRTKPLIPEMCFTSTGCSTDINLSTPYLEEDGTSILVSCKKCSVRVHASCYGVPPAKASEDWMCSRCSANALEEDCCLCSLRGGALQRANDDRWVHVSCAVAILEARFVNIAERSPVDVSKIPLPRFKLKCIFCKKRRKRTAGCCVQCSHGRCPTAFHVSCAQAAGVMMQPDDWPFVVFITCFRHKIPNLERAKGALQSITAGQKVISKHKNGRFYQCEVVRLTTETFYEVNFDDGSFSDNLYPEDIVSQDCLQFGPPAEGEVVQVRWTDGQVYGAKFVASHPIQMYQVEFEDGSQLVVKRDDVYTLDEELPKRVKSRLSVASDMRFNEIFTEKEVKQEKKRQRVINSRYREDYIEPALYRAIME
BAZ2B block: blocks human BAZ2B | actives 4.4% (n = 360,000) | Potency, µM (doses to about 114 µM), for the others: at the top dose activity change, negative = inhibition, usual class: inhibitors | AID 504333 | AlphaScreen BAZ2B-H3K14Ac peptide displacement | Q9UIF8; also: potency is read from the fitted curve at half-maximal effect; % is scaled to controls: 0 for no effect and ±100 for the full control effect; nearly all actives have a fitted effect of over 60% in size
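Inhibition is scored as reduced AlphaScreen emission. The BAZ2B/b-H3(5-23)K14Ac complex (50 nM each) in PBS pH 7.4, 0.01% Tween-20 meets compound (up to 110 uM) for 30 min at RT before bead addition.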
G9a inh: inhibitors of human histone lysine methyltransferase G9a; Potency, µM (highest dose often 102 µM), without a hit: at the highest dose activity, negative = inhibition, usual class: inhibitors; G9a H3K9 monomethylation, AlphaScreen, 2 h; Q96KQ7; AID 504332; actives 8.8% (n = 350,000); also: potency is read from the fitted curve at half-maximal effect; % is scaled to controls: 0 for no effect and ±100 for the full control effect; nearly all actives have a fitted effect of over 75% in size
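Using a bead-based AlphaScreen, monomethylated H3K9 product from 2 h room-temperature reactions (G9a 20 nM, peptide 500 nM, SAM 20 uM) was detected with 0.5 ug/mL rabbit anti-H3K9me1 antibody.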
An asterisk follows results filed as active; ? = inconclusive; . = not tested or not shown; [ ] = remark or other dose. In the library only some 12% were active in any assay of this set; here they are far more common. Unless noted, calls follow the shape of the dose curve; as a rule, active = well fitted curve in the direction sought with a large enough effect; inconclusive = small, poorly fitted or top-dose-only effect, or another doubt; inactive = no such curve, though single readings can be large; an effect the other way counts as inactive or inconclusive.

SMILES	HP1b binding inh	PLK1 PBD block	PI5P4Ka inh	JMJD2A Tudor	BAZ2B block	G9a inh
O=c1[nH]c2cc3c(cc2cc1CN(Cc1ccco1)C(=S)NCC1CCCO1)OCCO3 (centres undefined)	-3%	-9%	-1	-35%	-11%	0%
Cc1ccc(-n2nc(CO)c(C(=O)NCc3cccnc3)n2)cc1C	19%	.	.	-9%	-11%	2%[59 µM]
CS(=O)(=O)c1ccc2nc(NC(=O)CN3CCC(Cc4ccccc4)CC3)sc2c1	54%	-10%	-6	?	-2%	-1%[2.33 µM]
COC(=O)C(=C/C=C/c1ccco1)C(=O)OC	38%	0%	3	-9%	-24%	45µM*
O=C1CCCN2N=C(SCC(=O)Nc3cccc(C(F)(F)F)c3)SC2=N1	5%	-14%	-2	-8%	3%	35%
CC(=O)C1=C(C)NC2=C(C(=O)c3ccccc32)C1c1ccccc1 (centres undefined)	?	-3%	-2	?	?	?
Cc1ccccc1C(=O)Nc1cccc(NC(=O)c2ccc(C(C)(C)C)cc2)c1	20%	.	.	-17%	-4%	-43%[59 µM]
COc1ccc(C2=Nn3c(nnc3-c3ccccc3OC)SC2)cc1	.	.	.	-12%	.	.
CCCN1CCC2(CC1)NC(C(=O)O)Cc1c2[nH]c2ccccc12 (centres undefined)	13%	-3%	1	-9%	?	14µM*
CCCCN(C)CCCNC(=O)c1cc(Nc2ccc(OC)c(OC)c2)nc2ccccc12	-6%	1%	-5	?	-26%	71µM*
O=C(NCCc1ccccc1Cl)c1ccc2c(c1)nc1n2CCCCC1	16%[57 µM]	.	.	-14%	2%	16%[59 µM]
COc1ccc(-n2c(-c3ccc(C)cc3)n[nH]c2=S)cc1	-1%	-3%	-10	20µM*	-7%	4µM*
Cn1c(=O)n(C)c2cc(NC(=O)CSc3nnc(-c4ccccc4O)n3-c3ccccc3)ccc21	20%	0%	0	-14%	50µM*	-7%[12.7 µM]
Nc1ccc(C(=O)n2c3ccccc3c3ccccc32)cc1	25%	-21%	16	-21%	-2%	8.9µM*
Cc1ccc(C(C)C)c(OCC(=O)Nc2ccc(O)c(-c3nc4cc(Cl)ccc4o3)c2)c1	19%	.	.	-17%	1%	7%[59 µM]
COC(=O)[C@@]1(Cc2ccc(F)cc2)[C@H]2c3cc(C(=O)N(C)C)n(Cc4ccccn4)c3C[C@H]2CN1C(=O)c1ccccc1	18%	-10%	0	-35%	?	?
CCc1c(C(C)S(=O)(=O)c2ccccc2)[nH]c(=O)n1CC (centres undefined)	-32%	15µM*	-28	?	-13%	3.5µM*
CC1(C)Cc2c(sc3nc[nH]c(=O)c23)CO1	59%	4%	-18	-15%	-1%	-2%
Cc1ccc(C(CCN)c2ccco2)cc1 (centres undefined)	15%	-5%	5	-19%	1%	8%[12.7 µM]
CCn1c(O)c(N=NC2=NC(=O)CS2)c2ccccc21	-6%	-12%	-14	?	50µM*	2%[0.0925 µM]
CN(C)c1ccc(-c2nccc(NCc3cccs3)n2)cc1	.	.	.	.	.	17%[0.501 µM]
COc1cc(C(=O)N/N=C/c2ccc(OC)c(CN3CCN(c4ccc(F)cc4)CC3)c2)ccc1O	-14%	-9%	0	45µM*	-70%	?
COc1ccccc1N1CCN(/N=C/c2ccc(O)c(O)c2)CC1	28µM*	-5%	-1	22µM*	50µM*	-120%[12.7 µM]
O=[N+]([O-])c1cc(/C=N/Nc2nc3ccccc3[nH]2)c(O)cc1O	?	?	-73*	28µM*	20µM*	50µM*
O=[N+]([O-])c1cc(-c2nc(-c3ccccc3)no2)ccc1NCCc1ccccc1	45%	.	.	-14%	-25%	?
SMILES	HP1b binding inh	PLK1 PBD block	PI5P4Ka inh	JMJD2A Tudor	BAZ2B block	G9a inh
O=C(CSc1ncccc1C(=O)O)c1ccccc1	51%	-7%	.	?	.	?
COc1ccccc1NC(=O)c1cc(S(=O)(=O)N2CCOCC2)ccc1Cl	33%	6%	-4	6%	-4%	4%[59 µM]
Cc1ccc(N(CC(O)Cn2c3ccccc3c3ccccc32)S(C)(=O)=O)cc1 (centres undefined)	7%	-7%	.	-24%	-1%	17%[12.7 µM]
CNC(=S)N1N=C(c2ccc(C)cc2)CC1c1cc(OC)ccc1OC (centres undefined)	9%	?	0	?	?	.
O=S(=O)(c1ccc2nc(COc3ccccc3)[nH]c2c1)N1CCOCC1	47%	-7%	.	-23%	?	50µM*
CCCCn1nnc(NC(=S)NC(=O)c2ccc(-c3cccc(Cl)c3Cl)o2)n1	-24%	?	-2	?	-8%	45µM*
COc1ccc(-c2csc(=NCCO)n2-c2ccccc2)cc1	?	-22%	1	?	32µM*	50µM*
CS/C(=C\[N+](=O)[O-])Nc1ccc(OC(F)(F)F)cc1	23%	-7%	8	-12%	-32%	50µM*
COC/C=C/C1=CC2=CC(=O)C(C)(OC(=O)c3cnc4ccccc4n3)C(=O)C2=CN1Cc1ccccc1 (centres undefined)	1%	-25%	-26	-35%	?	-11%[12.7 µM]
NC(=O)c1ccc[n+](CC(=O)Nc2ccccc2C(=O)O)c1	87%	?	1	-18%	-1%	?
CCNc1nc(C(=O)O)nc(N2CCOCC2)n1	4%	1%	1	0.79µM*	8.9µM*	4µM*
CCCN(CC(=O)Nc1ccc(F)c(F)c1F)C(=O)C1=COCCO1	38%	-3%	7	3%	-10%	56µM*
O=C(CC(=O)Nc1cccnc1)Nc1cccnc1	7%	-11%	-5	-2%	-6%	-2%
CCCCOCC(O)CCc1n[nH]c(=S)n1-c1ccccc1 (centres undefined)	50%	-2%	-4	?	-15%	.
CC1=C(C(=O)Nc2ccc(C(=O)N3CCN(c4cccc(Cl)c4)CC3)cc2)SCCO1	-7%	-6%	-7	?	?	45µM*
Cc1c(C(=O)O)sc2nc(SCC(=O)Nc3ccc(S(=O)(=O)NCCCC(=O)O)cc3)[nH]c(=O)c12	65%	?	-70*	0%	?	-34%
O=C(CSc1n[nH]c(-c2ccccc2)n1)Nc1ncccn1	37%	-2%	-9	0%	-36%	?
CCCC(=O)Nc1ccc2nc(SCCOc3ccccc3)sc2c1	47%	.	.	-9%	?	6%[59 µM]
CCOc1ccc(CN2CCC(C(=O)N3CCN(c4ccccc4F)CC3)CC2)cc1OC	?	-4%	-3	7.1µM*	?	8.9µM*
C(=N\Nc1nc2ccccc2[nH]1)/c1cccc2cccnc12	10%	5%	-7	14µM*	7.1µM*	.
CSc1nsc2nc(=O)c(/C=C3\C(C)=Nc4ccccc43)c(N)n12	19%	-18%	2	-32%	?	18µM*

Screens: PubChem, National Center for Advancing Translational Sciences (NCATS)
